Screening results from PubChem BioAssay.
Most compounds without a hit are left out; they make up all but 19% or so of the library.
DT40 TDP1 no CPT: qHTS for Inhibitors of human tyrosyl-DNA phosphodiesterase 1 (TDP1): qHTS in cells in absence of CPT; Potency, µM (doses to about 46.2 µM), for inactives: at the top dose activity change, negative = growth inhibition, most hits filed as inhibitors; 420,000 tested, 15% active; DT40 Tdp1-/- hTDP1 cells, no CPT, ATP luminescence, 48 h; also: nearly all actives have a fitted effect of over 55% in size
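Compound effects on proliferation are scored in DT40 Tdp1-/-;hTDP1 cells in the absence of CPT. ATP levels (CellTiter-Glo luminescence) are recorded after a ≥48 hr, 37 °C incubation.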
HT1080 IDH1KD tx: HT-1080 IDH1 knockdown cell toxicity (counter line); Potency, µM (doses to about 46.1 µM), without a hit: at the top dose activity, negative = toxicity, hits mostly cytotoxic; HT-1080 IDH1 knockdown viability, ATP luminescence, 48 h; 360,000 tested, 2% active; AID 686971;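 also: 0% = DMSO wells and -100% = cell-free medium wells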
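In this qHTS, HT-1080 cells depleted of IDH1 are exposed for 48 h at 37 °C to compound titrations. Toxicity is scored from CellTiter-Glo luminescence, with DMSO as full viability and medium alone as none.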
DT40 TDP1 CPT: DT40-hTDP1 cell growth loss with CPT; Potency, µM (doses to about 46.2 µM), without a hit: at the top dose activity change, negative = growth inhibition, most hits filed as inhibitors; chicken DT40 Tdp1-/-;hTDP1 cells + 20 nM CPT, ATP luminescence, 48 h; 420,000 tested, 12% active; also: nearly all actives have a fitted effect of over 55% in size
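Chicken DT40 Tdp1-/- cells complemented with human TDP1, 400 cells/well, exposed to compounds plus 20 nM camptothecin for at least 48 h at 37 C; viability read as ATP content by CellTiter-Glo luminescence.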
HT1080-NT tox: kills 2HG-producing HT-1080-NT fibrosarcoma cells; HT-1080-NT fibrosarcoma viability, CellTiter-Glo ATP luminescence, 48 h; Potency, µM (top dose mostly 46.1 µM), for the others: at the highest dose activity, negative = less viability, actives largely listed as cytotoxic; 360,000 tested, 1.6% active; AID 686970;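 also: NT is the 2HG producing partner of a matched IDH1 knockdown line; 0% = DMSO-treated cells and -100% = media-only wells without cells; nearly all actives have a fitted effect of over 55% in size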
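Toxicity toward the 2HG-producing NT line was scored as %Activity, normalised to DMSO and no-cell wells, from CellTiter-Glo luminescence after 48 hours' treatment.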
KB-V1 MDR tox: kills drug-selected multidrug resistant KB-V1 cells; KB-V1 MDR cells viability, CellTiter-Glo, 72 h; 400,000 tested, 3.4% active; Potency, µM (series often up to 46.1 µM), hits mostly cytotoxic; also: nearly all actives have a fitted effect of over 60% in size
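Luminescent ATP read-out (CellTiter-Glo, 10 min) measures survival of drug-selected KB-V1 MDR cells after 72 h, 37 degrees C compound exposure. Medium: phenol-red-free DMEM, 10% FBS. Values from fitted concentration-response curves.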
KB-3-1 cytotox: KB-3-1 parental cell cytotoxicity. KB-3-1 viability, CellTiter-Glo ATP luminescence, 72 h. Potency, µM (doses to about 46.1 µM), actives largely listed as cytotoxic. 400,000 tested, 1.4% active; also: nearly all actives have a fitted effect of over 60% in size
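72 h, 37 °C compound treatment of KB-3-1 parental cells; CellTiter-Glo added, 10 min, luminescence read. Data corrected against DMSO-only plates and normalized before curve fitting.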
An asterisk follows results filed as active; ! = not confirmed by another sample. Calls follow the shape of the dose curve; as a rule, active = well fitted curve in the direction sought with a large enough effect; inconclusive = small, poorly fitted or top-dose-only effect, or another doubt; inactive = no such curve, though single readings can be large; an effect the other way counts as inactive or inconclusive. Unless noted, % is scaled to controls: 0 for no effect and ±100 for the full control effect; potency is read from the fitted curve at half-maximal effect.

CCCCN(C(=O)CCn1c(=O)oc2ccccc21)c1ccccc1 was read as DT40 TDP1 no CPT inconclusive, HT1080 IDH1KD tx 6%, DT40 TDP1 CPT 18µM*, HT1080-NT tox -1%, KB-V1 MDR tox inactive and KB-3-1 cytotox inactive.
`COc1ccc(CNC(=O)C(Cc2ccccc2)NS(=O)(=O)c2ccc3c(c2)CCN3C(C)=O)cc1` (stereo not given) gave DT40 TDP1 no CPT -13%, DT40 TDP1 CPT -1%, KB-V1 MDR tox inactive and KB-3-1 cytotox inactive.
For Cc1nn(-c2ccc(F)cc2)c(Cl)c1C(=O)N(C)CC(=O)Nc1cccc(F)c1 the results were DT40 TDP1 no CPT 15µM*, HT1080 IDH1KD tx 2%, DT40 TDP1 CPT inconclusive, HT1080-NT tox -6%, KB-V1 MDR tox inconclusive and KB-3-1 cytotox inactive.
COCCn1c(C)cc(C(=O)CSc2cc(C)c3ccccc3n2)c1C was read as DT40 TDP1 no CPT inconclusive, HT1080 IDH1KD tx -29%, DT40 TDP1 CPT inconclusive, HT1080-NT tox -12%, KB-V1 MDR tox 2.3µM* and KB-3-1 cytotox inactive.
Screening COc1ccc(-c2ccc3c(N)c(C(=O)Nc4cc(F)ccc4C)sc3n2)cc1 returned DT40 TDP1 no CPT 15µM*, DT40 TDP1 CPT inconclusive, KB-V1 MDR tox inconclusive and KB-3-1 cytotox inactive.
For Brc1cccc[n+]1CCCC[n+]1ccccc1Br the results were DT40 TDP1 no CPT 16µM*, DT40 TDP1 CPT 8.9µM*, KB-V1 MDR tox inactive and KB-3-1 cytotox inactive.
Screening CC(C)CNC(=S)N1CCC(C(=O)c2ccc(Cl)cc2)CC1 returned DT40 TDP1 no CPT inconclusive, HT1080 IDH1KD tx -21%, DT40 TDP1 CPT 10µM*, HT1080-NT tox -12%, KB-V1 MDR tox inactive and KB-3-1 cytotox inactive.
Screening CN(c1ccccc1)S(=O)(=O)c1cccc(NC(=O)CSc2nnc(C3CC3)n2C)c1 returned DT40 TDP1 no CPT -15%, HT1080 IDH1KD tx -12%, DT40 TDP1 CPT -16%, HT1080-NT tox -1%, KB-V1 MDR tox inactive and KB-3-1 cytotox inactive.
Screening Cc1ccc(NS(=O)(=O)c2cc(C(=O)Nc3cccnc3)ccc2C)cc1 returned DT40 TDP1 no CPT inconclusive, HT1080 IDH1KD tx 2%, DT40 TDP1 CPT 0%, HT1080-NT tox 0%, KB-V1 MDR tox inactive and KB-3-1 cytotox inactive.
For COc1ccc(-n2c(=S)[nH]c3cc(C(=O)Nc4ccccc4OC)ccc3c2=O)c(OC)c1 the results were DT40 TDP1 no CPT inconclusive, HT1080 IDH1KD tx -22%, DT40 TDP1 CPT -21%, HT1080-NT tox -17%, KB-V1 MDR tox inactive and KB-3-1 cytotox inactive.
For O=C(NNc1ccccc1F)C1CCC1 the results were DT40 TDP1 no CPT -17%, HT1080 IDH1KD tx -28%, DT40 TDP1 CPT 5%, HT1080-NT tox -17%, KB-V1 MDR tox inconclusive and KB-3-1 cytotox inactive.
For COc1ccc(CCn2c(=N)c(C(=O)NCC3CCCO3)cc3c(=O)n4ccccc4nc32)cc1OC (stereo not given) the results were DT40 TDP1 no CPT 2.9µM*, HT1080 IDH1KD tx -4%, DT40 TDP1 CPT 7.3µM*, HT1080-NT tox -19%, KB-V1 MDR tox inactive and KB-3-1 cytotox inactive.
For CN(Cc1ccc(Cl)c(Cl)c1)C(=O)c1cccc(S(=O)(=O)N2CCN(Cc3ccccc3)CC2)c1 the results were DT40 TDP1 no CPT 21µM*, HT1080 IDH1KD tx -18%, DT40 TDP1 CPT 21µM*, HT1080-NT tox -20%, KB-V1 MDR tox inactive and KB-3-1 cytotox 9.2µM*.
`CCOc1ccc(S(=O)(=O)N2CCCC(C(=O)NCc3cccnc3)C2)cc1C` (stereo not given) gave DT40 TDP1 no CPT 26µM*, HT1080 IDH1KD tx 6%, DT40 TDP1 CPT inconclusive, HT1080-NT tox 2%, KB-V1 MDR tox inactive and KB-3-1 cytotox inactive.
For CCC(C)n1c(=N)c(C(=O)NC2CCCCC2)cc2c(=O)n3ccccc3nc21 (stereo not given) the results were DT40 TDP1 no CPT 16µM*, DT40 TDP1 CPT inconclusive, KB-V1 MDR tox inactive and KB-3-1 cytotox inactive.
`COc1ccc(C(=O)Nc2ccc(-c3nc4ncccc4o3)cc2)cc1` gave DT40 TDP1 no CPT -2%, DT40 TDP1 CPT -14%, KB-V1 MDR tox inactive and KB-3-1 cytotox inactive.
For Cc1ccccc1CC(=O)Nc1ccc2c(c1)c(=O)n(C)n2-c1cccs1 the results were DT40 TDP1 no CPT 3.3µM*, HT1080 IDH1KD tx -28%, DT40 TDP1 CPT inconclusive, HT1080-NT tox inconclusive, KB-V1 MDR tox inactive and KB-3-1 cytotox inconclusive.
Screening COc1ccc(C2=NOC(C(=O)Nc3cccnc3Cl)C2)cc1 (stereo not given) returned DT40 TDP1 no CPT -20%, HT1080 IDH1KD tx 10%, DT40 TDP1 CPT -12%, HT1080-NT tox 9%, KB-V1 MDR tox inactive and KB-3-1 cytotox inactive.
For O=C(Cn1ccc2ccccc2c1=O)NCCC(=O)N1CCN(c2ccccc2)CC1 the results were DT40 TDP1 no CPT -11%, HT1080 IDH1KD tx 3%, DT40 TDP1 CPT -6%, HT1080-NT tox -2%, KB-V1 MDR tox inactive and KB-3-1 cytotox inactive.
CC(O)c1nc2ccccc2n1CC(=O)Nc1ccc(F)cc1Cl (stereo not given) was read as DT40 TDP1 no CPT -12%, HT1080 IDH1KD tx -12%, DT40 TDP1 CPT 7%, HT1080-NT tox 5%, KB-V1 MDR tox inconclusive and KB-3-1 cytotox inactive.
Screening CCCCn1c(N)c(N(CCOC)C(=O)c2oc3c(Cl)cccc3c2C)c(=O)[nH]c1=O returned DT40 TDP1 no CPT -13%, HT1080 IDH1KD tx -11%, DT40 TDP1 CPT -18%, HT1080-NT tox 0%, KB-V1 MDR tox inactive and KB-3-1 cytotox inactive.
For COc1cc(C=O)c(-c2c(C=O)cc(OC)c3c2OCO3)c2c1OCO2 the results were DT40 TDP1 no CPT 12µM*, HT1080 IDH1KD tx -15%, DT40 TDP1 CPT inconclusive, HT1080-NT tox -5%, KB-V1 MDR tox inconclusive and KB-3-1 cytotox inactive.
